In the library only some 7.5% were active in any assay of this set; here they are far more common.
KinaseGlo FLuc = Counterscreen for Luciferase (Kinase-Glo TM) Inhibition; actives 0.28% (n = 200,000); Potency, µM (doses to about 38.3 µM), without a hit: at the highest dose activity change, negative = inhibition, actives largely listed as inhibitors; Kinase-Glo luciferase, ATP luminescence, 8 min; note: % is set by controls: 0 for no effect and ±100 for the full control effect; nearly all actives have a fitted effect of over 60% in size
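Recombinant Kinase-Glo luciferase, 10 uM ATP (linear range), luciferin; imidazole pH 7.2 / KCl / MgCl2 / Tween / BSA buffer; 8 min RT; luminescence.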
Rab9 promoter act = qHTS Assay for Rab9 Promoter Activators. Potency, µM (top dose mostly 9.22 µM), for the others: at the highest dose activation, negative = inhibition, hits mostly activators. Huh7 Rab9 promoter-luciferase reporter, luminescence, 24 h. AID 485297, 2010. actives 2.8% (n = 320,000); note: % of control where 0% means no effect; nearly all actives have a fitted effect of over 60% in size
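Huh7 reporter line, Rab9 promoter upstream of luciferase. Compound exposure 24 h at 37 °C in reduced-serum medium with 10% FBS. Read-out: luminescence.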
FLuc modulator = qHTS profiling assay for firefly luciferase inhibitor/activator using purifed enzyme and Km concentrations of substrates (counterscreen for miR-21 project); Luciferin 4-monooxygenase (Photinus pyralis), P08659; purified FLuc, Km substrates, luminescence inhibition; Potency, µM (top dose mostly 57.5 µM), without a hit: at the highest dose activity change, negative = inhibition, usual class: inhibitors; actives 6.9% (n = 360,000); AID 588342, 2011;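 note: plate controls were vehicle for no effect and reference inhibitor for full effect; nearly all actives have a fitted effect of over 55% in size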
Target sequence (P08659 whole entry, looked up): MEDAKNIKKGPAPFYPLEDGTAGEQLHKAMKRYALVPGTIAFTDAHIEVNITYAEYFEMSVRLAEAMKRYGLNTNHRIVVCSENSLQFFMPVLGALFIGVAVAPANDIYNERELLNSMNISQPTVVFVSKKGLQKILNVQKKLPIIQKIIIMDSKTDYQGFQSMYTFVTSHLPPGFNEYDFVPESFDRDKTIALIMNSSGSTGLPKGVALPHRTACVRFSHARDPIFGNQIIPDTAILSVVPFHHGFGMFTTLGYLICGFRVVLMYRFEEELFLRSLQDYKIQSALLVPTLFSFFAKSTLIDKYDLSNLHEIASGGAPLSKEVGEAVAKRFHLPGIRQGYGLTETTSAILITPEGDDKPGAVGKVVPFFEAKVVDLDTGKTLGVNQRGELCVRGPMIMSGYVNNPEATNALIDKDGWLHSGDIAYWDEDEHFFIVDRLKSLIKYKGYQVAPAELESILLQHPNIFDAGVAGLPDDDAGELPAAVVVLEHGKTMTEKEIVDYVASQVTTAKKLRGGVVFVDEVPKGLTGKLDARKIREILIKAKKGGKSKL
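Purified P. pyralis luciferase, 10 nM final, with Km-level 10 uM D-luciferin and 10 uM ATP in 50 mM Tris acetate pH 7.5, 10 mM Mg acetate, 0.01% Tween-20, 0.05% BSA; 6-point qHTS titration about 60 µM downward; luminescence read.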
SMN2 splice up = qHTS Assay for Enhancers of SMN2 Splice Variant Expression; Potency, µM (doses to about 46.1 µM), for the others: at the highest dose activity change, positive = activation, usual class: activators; HEK293 SMN2-luciferase splicing reporter, luminescence, 30-36 h; actives 2.8% (n = 210,000); note: % of control where 0% means no effect; nearly all actives have a fitted effect of over 55% in size
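qHTS luciferase splicing reporter: luminescence rises when SMN2 exon 7 is included in transfected HEK293 cells. Compound exposure lasted 30-36 h at 37C, with 4.5 mM final sodium butyrate as control, followed by a ONE-Glo read.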
ELG1 genotoxic = qHTS screen for small molecules that induce genotoxicity in human embryonic kidney (HEK293T) cells expressing luciferase-tagged ELG1; HEK293T ELG1-luciferase reporter, luminescence, 16 h; Potency, µM (highest dose often 46 µM), for inactives: top-dose activity change, positive = activation, usual class: activators; actives 1.3% (n = 330,000); note: % of control where 0% means no effect; nearly all actives have a fitted effect of over 60% in size
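Reporter readout depends on ELG1 protein level, which increases with genetic stress. After 16 hr compound exposure at 37 °C, luciferase activity was quantified using ONE-Glo.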
NPC1 promoter act = qHTS Assay for NPC1 Promoter Activators | Potency, µM (doses to about 9.22 µM), for the others: at the top dose activation, most hits filed as activators | Huh7 NPC1 promoter luciferase reporter, 24 h | actives 2.4% (n = 320,000) | AID 485313, 2010; note: % of control where 0% means no effect; nearly all actives have a fitted effect of over 60% in size
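Huh7 reporter cells (NPC1 promoter driving luciferase) are dosed with compound for 24 h at 37 °C, 5% CO2; luciferase detection reagent is then added and luminescence measured after 10 min at ambient temperature.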
Numbers without * were called inactive; [ ] = remark or other dose. Calls come from the whole dose curve; as a rule, active = well fitted curve in the direction sought with a large enough effect; inconclusive = small, poorly fitted or top-dose-only effect, or another doubt; inactive = no such curve, though single readings can be large; an effect the other way counts as inactive or inconclusive. Potency is the fitted concentration of half-maximal effect.

Results for CN1CCN(c2ccc(NC(=O)C(C)(c3ccccc3)c3ccccc3)cc2)CC1 ?
Rab9 promoter act: 0%; FLuc modulator: 1%; ELG1 genotoxic: -3%; NPC1 promoter act: -5%

How did S=C(Nc1ccccn1)c1ccccn1 do in these assays?
KinaseGlo FLuc: -21%; Rab9 promoter act: 2.5µM*; FLuc modulator: 7.6µM*; SMN2 splice up: 20µM*; ELG1 genotoxic: 13µM*; NPC1 promoter act: 2.8µM*

Results for Cc1ccc(NC(=O)[C@@H]2CCCN2C(=O)c2cccs2)cc1S(=O)(=O)N1CCCCC1 ?
Rab9 promoter act: 0%; FLuc modulator: 5%; ELG1 genotoxic: 3%; NPC1 promoter act: -12%

What do the screens show for `CCOc1ccc(/C=C2\SC(=S)N(Nc3ccccc3)C2=O)cc1OC`?
KinaseGlo FLuc: -3%; Rab9 promoter act: -6%; FLuc modulator: 11µM*; SMN2 splice up: -2%; ELG1 genotoxic: 12%; NPC1 promoter act: -1%

What do the screens show for `CCN(CC)C(=O)CSc1nnc2sc3ccccc3n12`?
KinaseGlo FLuc: 0%; Rab9 promoter act: -3%; FLuc modulator: 1%; SMN2 splice up: 3%; ELG1 genotoxic: 1%; NPC1 promoter act: -2%

How did O=C(NCCCN1CCCC1=O)c1cc2c(s1)CCCCC2 do in these assays?
Rab9 promoter act: inconclusive; FLuc modulator: 17µM*; ELG1 genotoxic: inconclusive; NPC1 promoter act: 29%

What do the screens show for `O=C(Nc1ccccc1)c1ccc(C(=O)Nc2ccccc2)nc1`?
KinaseGlo FLuc: 2%; Rab9 promoter act: 2µM*; FLuc modulator: -12%; SMN2 splice up: 7%; ELG1 genotoxic: inconclusive; NPC1 promoter act: inconclusive

How did Cc1ccc2nc(-c3cccc(NC(=O)c4ccco4)c3)[nH]c2c1 do in these assays?
KinaseGlo FLuc: inconclusive; Rab9 promoter act: inconclusive; FLuc modulator: 1.3µM*; SMN2 splice up: 13µM*; ELG1 genotoxic: 0%; NPC1 promoter act: inconclusive

How did O=C(Nc1ccc(-c2noc(COc3ccccc3Cl)n2)cc1)c1ccco1 do in these assays?
KinaseGlo FLuc: -26%; Rab9 promoter act: inconclusive; FLuc modulator: 11µM*; SMN2 splice up: 11µM*; ELG1 genotoxic: inconclusive; NPC1 promoter act: 3.2µM*

What do the screens show for `NC1=NC(=O)/C(=C/c2ccc(Br)cc2)S1`?
Rab9 promoter act: 0%; FLuc modulator: -12%; ELG1 genotoxic: 1%; NPC1 promoter act: 3%

Results for Nc1nc(Nc2ccccc2F)nc(N2CCCC2)c1[N+](=O)[O-] ?
Rab9 promoter act: inconclusive; FLuc modulator: 17µM*; ELG1 genotoxic: inconclusive; NPC1 promoter act: 0%

Results for Cc1ccc(S(=O)(=O)/N=C(/Sc2ccccc2C(=O)O)c2ccccc2)cc1 ?
Rab9 promoter act: 2%; FLuc modulator: -4%; ELG1 genotoxic: 2%; NPC1 promoter act: -1%

What do the screens show for `CCN1CCN(C(=O)C2CCN(S(=O)(=O)N3CCC4(CC3)OCCO4)CC2)CC1`?
Rab9 promoter act: 0%; FLuc modulator: 1%; ELG1 genotoxic: 0%; NPC1 promoter act: 1%

Results for O=C(O)/C=C\C=C/c1ccc2c(c1)OCO2 ?
KinaseGlo FLuc: -2%[7.66 µM]; SMN2 splice up: -7%[9.22 µM]

Results for C/C(N)=C(/C#N)C(=O)COC(=O)c1cc2c(s1)CCCC2 ?
KinaseGlo FLuc: -4%; Rab9 promoter act: -19%; FLuc modulator: 15µM*; SMN2 splice up: 24%; ELG1 genotoxic: inconclusive; NPC1 promoter act: 1%

What do the screens show for `CCCC(=O)Nc1nnc(-c2ccc3c(c2)OCCO3)o1`?
KinaseGlo FLuc: 7%; Rab9 promoter act: 2%; FLuc modulator: 15µM*; SMN2 splice up: inconclusive; ELG1 genotoxic: -5%; NPC1 promoter act: 16%

Results for CCOC(=O)c1cccc(NC(=O)Nc2ccc3c(c2)N(C)C(=O)c2ccccc2S3)c1 ?
FLuc modulator: -5%

What do the screens show for `CC(C)(C)c1ccc(/C=N/NC(=O)C2CCCC2)cc1`?
Rab9 promoter act: inconclusive; FLuc modulator: 19µM*; ELG1 genotoxic: inconclusive; NPC1 promoter act: inconclusive

Results for COc1ccc(NC(C)=O)cc1NC(=O)C1(c2cccs2)CCOCC1 ?
FLuc modulator: 1%

What do the screens show for `Cc1ccc(N2CS(=O)(=O)/C(=C/N(C)C)C2=O)cc1`?
KinaseGlo FLuc: -28%; Rab9 promoter act: 1.3µM*; FLuc modulator: 12µM*; SMN2 splice up: 13µM*; ELG1 genotoxic: inconclusive; NPC1 promoter act: 2µM*

What do the screens show for `O=C1N=C(N2CCOCC2)S/C1=C\c1cccnc1`?
KinaseGlo FLuc: -4%; Rab9 promoter act: -3%; FLuc modulator: -2%; SMN2 splice up: -4%; ELG1 genotoxic: 0%; NPC1 promoter act: -3%

How did Nc1nnc(-c2ccncc2)s1 do in these assays?
KinaseGlo FLuc: -5%; Rab9 promoter act: 3%; FLuc modulator: 6%; SMN2 splice up: 24%; ELG1 genotoxic: 0%; NPC1 promoter act: -5%

How did CC(C)c1nn2c(=O)cc(COC(=O)c3ccc(NC(=O)C4CCCCC4)cc3)nc2s1 do in these assays?
FLuc modulator: -3%

How did CC1CCc2c(sc(NC(=O)c3cc(-c4cccc(Cl)c4)on3)c2C(N)=O)C1 (stereo not drawn) do in these assays?
FLuc modulator: 3%; SMN2 splice up: 5%

Results for Cc1[nH]c2ccccc2c1/C=N/Nc1nc(Nc2ccc(F)cc2)nc(N2CCOCC2)n1 ?
KinaseGlo FLuc: 1%; Rab9 promoter act: -1%; FLuc modulator: 17µM*; SMN2 splice up: -13%; ELG1 genotoxic: -10%; NPC1 promoter act: 1%

How did CN(C)c1ccc(/C=C(/NC(=O)c2ccccc2)C(=O)N2CCCC2)cc1 do in these assays?
Rab9 promoter act: -1%; FLuc modulator: 17µM*; ELG1 genotoxic: -2%; NPC1 promoter act: 0%

What do the screens show for `COc1ccc2cc(C(=O)NCc3ccc4c(c3)CCN4C(=O)c3ccccc3)[nH]c2c1`?
FLuc modulator: -1%

How did O=C(Nc1nc2cc3c(cc2s1)OCO3)c1ccco1 do in these assays?
Rab9 promoter act: 0.22µM*; FLuc modulator: 0.24µM*; ELG1 genotoxic: 4%; NPC1 promoter act: 0.25µM*
